Source: PubChem BioAssay
TDP1 cell noCPT: qHTS for Inhibitors of human tyrosyl-DNA phosphodiesterase 1 (TDP1): qHTS in cells in absence of CPT | DT40 Tdp1-/- hTDP1 cells, no CPT, ATP luminescence, 48 h | Potency, µM (doses to about 46.2 µM), for inactives: at the highest dose activity change, negative = growth inhibition, most hits filed as inhibitors | AID 686978, 2013 | 15% of 420,000 active; also: potency is read from the fitted curve at half-maximal effect; % is scaled to controls: 0 for no effect and ±100 for the full control effect; nearly all actives have a fitted effect of over 55% in size
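Luminescent ATP content (CellTiter-Glo) served as the growth readout. Knockout chicken DT40 cells expressing human TDP1 were exposed to compounds without camptothecin for a minimum 48 hr at 37 °C.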
IL1B secr inh: qHTS for Inhibitors of Inflammasome Signaling: IL-1-beta AlphaLISA Primary Screen | THP-1 LPS/ATP IL-1B secretion, AlphaLISA, 16 h; hits give low values | activity change, % at 57.5 µM | 4.7% of 360,000 active; in the data active = activity change below about -50%; inconclusive = mostly about -30% to -49%; also: % is scaled to controls: 0 for no effect and ±100 for the full control effect
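Secreted IL-1B measured by AlphaLISA bead assay after 16 h compound exposure of THP-1 cells; compounds (final up to 57.5 uM) added 1 h before LPS (250 ng/mL) and ATP (1.25 mM) stimulation; lower signal means less secretion.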
TDP1 block: qHTS Assay for Inhibitors of Tyrosyl-DNA Phosphodiesterase (TDP1) | recombinant TDP1, AlphaScreen DNA substrate cleavage | Potency, µM (doses to about 130 µM), without a hit: at the top dose activity change, negative = inhibition, most hits filed as inhibitors | 0.28% of 350,000 active; also: potency is read from the fitted curve at half-maximal effect; % is scaled to controls: 0 for no effect and ±100 for the full control effect; nearly all actives have a fitted effect of over 40% in size
Target sequence (Q9NUW8 whole entry, looked up): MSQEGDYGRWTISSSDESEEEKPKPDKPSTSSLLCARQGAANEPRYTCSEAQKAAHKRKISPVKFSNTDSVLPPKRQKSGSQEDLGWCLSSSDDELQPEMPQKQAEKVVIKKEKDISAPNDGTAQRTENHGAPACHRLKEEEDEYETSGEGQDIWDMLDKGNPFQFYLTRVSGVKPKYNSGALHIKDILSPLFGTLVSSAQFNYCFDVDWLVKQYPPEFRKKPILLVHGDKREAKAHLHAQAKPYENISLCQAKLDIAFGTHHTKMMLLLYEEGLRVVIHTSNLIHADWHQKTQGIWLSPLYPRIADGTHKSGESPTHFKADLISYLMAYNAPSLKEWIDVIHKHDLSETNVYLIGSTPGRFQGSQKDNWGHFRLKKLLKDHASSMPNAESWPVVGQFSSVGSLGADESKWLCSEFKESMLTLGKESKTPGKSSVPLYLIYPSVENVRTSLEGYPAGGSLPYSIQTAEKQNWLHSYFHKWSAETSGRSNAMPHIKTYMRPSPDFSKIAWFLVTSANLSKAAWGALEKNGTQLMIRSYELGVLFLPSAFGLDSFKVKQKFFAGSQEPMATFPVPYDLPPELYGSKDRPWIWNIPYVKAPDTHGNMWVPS
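Recombinant human Tdp1 (E. coli-expressed, 1 nM final) preincubated with compounds 15 min at room temperature, then 5'-biotin/3'-phosphotyrosine-FITC DNA substrate (15 nM final) added for 5 min. AlphaScreen beads (10 ug/ml final) added 10 min; cleavage lowers signal.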
DT40 TDP1 CPT: qHTS for Inhibitors of human tyrosyl-DNA phosphodiesterase 1 (TDP1): qHTS in cells in presence of CPT; 12% of 420,000 active; AID 686979, 2013; Potency, µM (series often up to 46.2 µM), without a hit: at the top dose activity change, negative = growth inhibition, actives largely listed as inhibitors; chicken DT40 Tdp1-/-;hTDP1 cells + 20 nM CPT, ATP luminescence, 48 h; also: potency is read from the fitted curve at half-maximal effect; % is scaled to controls: 0 for no effect and ±100 for the full control effect; nearly all actives have a fitted effect of over 55% in size
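Cell growth measured by CellTiter-Glo luminescence after a minimum 48 h, 37 C compound exposure with 20 nM CPT in Tdp1-knockout DT40 cells stably expressing hTDP1, seeded 400/well; qHTS titration format.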
HepG2 viability: qHTS for Inhibitors of TGF-b: Cytotox Counterscreen. HepG2 CAGA-GFP viability, ATP luminescence, 18 h. Potency, µM (doses to about 46.1 µM), without a hit: at the highest dose activity change, negative = cytotoxicity, usual class: cytotoxic. 0.76% of 410,000 active. AID 588856, 2011; also: potency is read from the fitted curve at half-maximal effect
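CellTiter-Glo luminescence gave cytotoxicity after 18 hours at 37 degrees C. The cells were HepG2 CAGA-GFP in 1% FBS DMEM, stimulated with 500 pg/mL TGF-beta after compound addition. %Activity was normalised to no-cell wells (complete cell-killing) and DMSO (no toxicity), and curves were fitted and classified.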
TGFb inhibitor: qHTS for Inhibitors of TGF-b. 1.2% of 410,000 active. Potency, µM (titrated, usually from 46.1 µM), for the others: top-dose activity, negative = inhibition, most hits filed as inhibitors. AID 588855, 2011. HepG2 CAGA-GFP TGF-b/SMAD3 reporter, GFP fluorescence, 18 h; TGF-beta stimulated, 500 pg/mL final; also: potency is read from the fitted curve at half-maximal effect; % is scaled to controls: 0 for no effect and ±100 for the full control effect; nearly all actives have a fitted effect of over 65% in size
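GFP signal (ex488/em500-530) from TGF-beta-stimulated HEPG2 CAGA-GFP cells, 500 pg/mL final, 18 h at 37 degrees C in DMEM plus 1% FBS, normalized to unstimulated and DMSO-stimulated controls.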
Numbers without * were called inactive; i = inactive; ? = inconclusive; . = no result given; [ ] = remark or other dose. Compounds with a hit are over-represented: about 18% of the library has one in this group of screens. Unless noted, calls follow the shape of the dose curve; as a rule, active = well fitted curve in the direction sought with a large enough effect; inconclusive = small, poorly fitted or top-dose-only effect, or another doubt; inactive = no such curve, though single readings can be large; an effect the other way counts as inactive or inconclusive.

SMILES	TDP1 cell noCPT	IL1B secr inh	TDP1 block	DT40 TDP1 CPT	HepG2 viability	TGFb inhibitor
CCOC(=O)[C@H]1[C@H]2COc3ccc(Cl)cc3[C@@H]2N2C(=O)c3cc(F)c(F)cc3NC(=O)[C@@]12C	23µM*	-72*	-1%	?	-1%	-17%
NC(N)=NS(=O)(=O)c1ccc(NC(=S)NC(=O)/C=C/c2ccc(F)cc2)cc1	-1%	0	3%	-13%	10%	0%
CC1(Oc2cccc(C#N)c2)CCN(Cc2csc3ccccc23)C1 (stereo unspecified)	?	-7	.	?	-9%	-4%
Cc1c(C=Nc2ccc(S(=O)(=O)N(C)C)cc2)c(O)[nH]c(=O)c1C#N	-1%	15	.	22%	14%	3%
CCOC(=O)C1CCCN(S(=O)(=O)c2cc(OCC(N)=O)c(C)cc2Cl)C1 (stereo unspecified)	-9%	-92*	-2%	-15%	2%	2%
Cc1ccccc1-n1c(=O)n(Cc2ccccc2)c(=O)c2[nH]cnc21	-5%	22	0%	0%	-18%	4%
COc1ccc(C(=O)NC(Cc2c[nH]c3ccccc23)C(=O)O)cc1 (stereo unspecified)	6%	9	.	-4%	2%	1%
COc1cnn(-c2ccc(C)cc2)c(=O)c1Br	1%	-4	1%	1%	-2%	4%
O=C(Cn1c(=O)nc(-c2ccccc2)c2ccccc21)NCc1ccc(Cl)cc1	?	.	-1%	?	-6%	-10%
CCOc1ccc(CCNC(=O)C2CCN(C(=O)c3cc4sccc4n3CC)CC2)cc1OCC	18µM*	.	4%	16µM*	-37%	?
Nc1ccc(C(=O)NN2C(=O)[C@H](Cl)C2c2ccc(Cl)cc2)cc1 (stereo partly specified)	3.7µM*	-104*	.	3.7µM*	-88%	0%
Oc1c(C(c2cccs2)N2CCN(c3ccccc3)CC2)ccc2cccnc12 (stereo unspecified)	.	.	-5%	.	.	.
CCOC(=O)c1[nH]c(CN2CCN(c3ccc(OC)cc3)CC2)c(C(=O)OCC)c1C	13µM*	20	8%[0.0935 µM]	-23%	-9%	-21%
Cc1ccc2[nH]c(=O)c(CN(CCc3ccccc3)Cc3nnnn3CC3CCCO3)cc2c1 (stereo unspecified)	?	-23	2%	?	-19%	22%
COc1ccc(NS(=O)(=O)c2ccc3c(c2)CCN3C(=O)CCC(=O)O)cc1Cl	-6%	.	2%	3%	-20%	-15%
COc1ccc(CC(=O)NCC2CCCN(Cc3ccc(OC(F)(F)F)cc3)C2)cc1 (stereo unspecified)	18µM*	-22	.	0%	-29%	-1%
COc1ccccc1N1CCN(CC(=O)c2c(C)[nH]c3cc(C)ccc23)CC1	18µM*	-9	5%	?	-53%	5%
CN(C)C(=O)CCc1ccc2c3c([nH]c2c1)[C@]1(C)[C@@H](C(=O)N2CCCCC2)C[C@H](CC(=O)NCCN2CCOCC2)C(=O)N1CC3	5%	24	-1%[56.1 µM]	3%	-3%	12%
CN(C)/C=N/C(=S)Nc1ccc(Cl)cc1Cl	?	-77*	3%	6%	-146%	0%
O=C(Nc1ccc(N2CCCCCC2)cc1)c1ccccc1Cl	16µM*	?	8%	13µM*	2%	4%
COc1cccc(C(O)c2ncc(-c3ccccc3)[nH]2)c1 (stereo unspecified)	-23%	18	.	?	5%	20%
CC(=O)c1cccc(-c2ccnc3c2CC(C(=O)Nc2ccc4c(c2)OCO4)O3)c1 (stereo unspecified)	2.3µM*	-11	.	4.1µM*	-17%	-3%
N#CC1=C(N)N(c2ncn[nH]2)C2=C(C(=O)CCC2)C1c1ccc(F)cc1 (stereo unspecified)	-17%	10	3%	19%	4%	4%
COc1ccc(C(=O)N2CCN(Cc3nc(CC4CC4)no3)CC2)cc1	0%	17	6%	-14%	-5%	-13%
CCC(Sc1nnc(C)n2c1cc1sccc12)C(=O)Nc1ccccc1F (stereo unspecified)	21µM*	.	0%	?	-21%	?
SMILES	TDP1 cell noCPT	IL1B secr inh	TDP1 block	DT40 TDP1 CPT	HepG2 viability	TGFb inhibitor
CCc1ccc(NC(=O)CC2C(=O)N(c3cccc(C)c3)C(=O)N2Cc2ccco2)cc1 (stereo unspecified)	26µM*	.	6%	16µM*	-41%	?
CCCNC(=O)Cn1c(=O)n(CC2CCC(C(=O)NC)CC2)c(=O)c2sccc21 (stereo unspecified)	7%	.	5%	5%	1%	4%
CC(=O)N1c2ccc(S(=O)(=O)N3CCC(C(=O)Nc4cccc(Cl)c4)CC3)cc2CC1C (stereo unspecified)	2.1µM*	15	0%	2.1µM*	3%	?
Cc1cccc2cc(CN(Cc3cccs3)C(=S)NCC3CCCO3)c(=O)[nH]c12 (stereo unspecified)	?	-12	-3%	?	-1%	-13%
Clc1ccc(-c2cn(-c3ccccc3)c3[n+]2CCS3)cc1	6.5µM*	-51*	0%	?	-19%	-3%
CCNC(=O)c1ccccc1SCc1ccccc1	-6%	0	6%	-19%	0%	-1%
CCOc1ccccc1N(CC(=O)NCC1CCCO1)C(=O)CNS(=O)(=O)c1ccccc1 (stereo unspecified)	-1%	-2	-3%	22%	3%	-15%
CSc1ccc(CN2CCC(Oc3cccc(C(=O)N4CCCC4)c3)CC2)cc1	18µM*	0	1%	21µM*	-38%	?
COc1ccc(-c2noc(N3CCC(C(=O)NC(C)c4ccccc4)CC3)n2)cc1 (stereo unspecified)	26µM*	-1	.	?	-26%	-11%
CSc1ccc(C(=O)C2CCCN(C(=O)CCn3cncn3)C2)cc1 (stereo unspecified)	-25%	2	3%[56.1 µM]	4%	-1%	-26%
COC(=O)C1=CN(c2ccc(F)cc2)C(N)=C(C#N)C1c1ccccc1 (stereo unspecified)	21µM*	0	.	?	.	.
CC1=C(C(=O)Nc2cccnc2)C(c2ccccc2)n2nc(-c3ccc(O)cc3)nc2N1 (stereo unspecified)	-12%	.	.	-15%	-3%	?
O=C(Cc1ccc(Cl)cc1)Nc1cc(S(=O)(=O)N2CCOCC2)ccc1N1CCCC1	?	-10	-2%	-30%	-53%	-21%
Cc1nn(C)c(C)c1CN(Cc1nc(CCC(C)C)no1)C(C)C	0.58µM*	-6	-8%	2.3µM*	-21%	?
CS(=O)(=O)Nc1cc(C(=O)N2CCNC(=O)C2)c2c(c1)ncn2CCc1ccccc1	-15%	.	.	1%	.	.
CCN1/C(=C/C(C)=C/c2sc3ccccc3[n+]2CC)Sc2ccccc21	0.18µM*	-97*	8%	0.18µM*	-91%	4.5µM*
C=CCn1c(SC)nc2sc3c(c2c1=O)CCc1ccccc1-3	?	84	-3%	?	-2%	-14%
